Compounds with a hit are over-represented: about 3.9% of the library has one in this group of screens.
ALR H2O2 inh – human ALR oxidase inhibition via reduced H2O2. inhibition, % (no concentration beside the values). purified ALR, DTT oxidation, H2O2 HRP-luminol luminescence. actives 3.8% (n = 290,000). P55789;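 active means mean replicate inhibition above about 79%, with every replicate also reaching it, limit read from the data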
H9c2 protect – protects H9c2 cardiomyocytes from peroxide injury. protection from H2O2 cell death, % at 20 µM. AID 588492. H2O2 injury protection, ATPLite, 2 h. actives 0.63% (n = 360,000);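 active means compounds giving at least 50% protection of heart cells from peroxide-induced death in the single-dose screen, raw or plate-pattern-corrected value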;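 further: 0% = DMSO wells with peroxide and 100% = DMSO wells without peroxide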
SUMO HTRF inh – SUMOylation inhibition | P63279 | HTRF SUMOylation assay, SAE1/SAE2 + UBC9, in vitro | inhibition, % at 35 µM | actives 0.36% (n = 290,000) | AID 2006; in the data active means inhibition above about 50%, passing the limit was not always enough
Target sequence (P63279 whole entry, looked up): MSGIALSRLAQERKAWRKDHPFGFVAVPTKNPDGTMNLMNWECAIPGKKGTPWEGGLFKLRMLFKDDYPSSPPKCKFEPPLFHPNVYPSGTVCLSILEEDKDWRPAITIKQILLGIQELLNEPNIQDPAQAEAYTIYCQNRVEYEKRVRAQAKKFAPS
NTR1 ag – NTR1 (human) agonism. P30989. NTR1-U2OS beta-arrestin-GFP spot imaging, agonist mode. activation, % at 20 µM. actives 0.17% (n = 330,000). AID 493036;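 active means activation at or above 40% of the spot to cytoplasm intensity ratio, with at least 20 cells analyzed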;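 further: 0% = DMSO without peptide and 100% = 100 nM NTR1 peptide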
Target sequence (P30989 whole entry, looked up): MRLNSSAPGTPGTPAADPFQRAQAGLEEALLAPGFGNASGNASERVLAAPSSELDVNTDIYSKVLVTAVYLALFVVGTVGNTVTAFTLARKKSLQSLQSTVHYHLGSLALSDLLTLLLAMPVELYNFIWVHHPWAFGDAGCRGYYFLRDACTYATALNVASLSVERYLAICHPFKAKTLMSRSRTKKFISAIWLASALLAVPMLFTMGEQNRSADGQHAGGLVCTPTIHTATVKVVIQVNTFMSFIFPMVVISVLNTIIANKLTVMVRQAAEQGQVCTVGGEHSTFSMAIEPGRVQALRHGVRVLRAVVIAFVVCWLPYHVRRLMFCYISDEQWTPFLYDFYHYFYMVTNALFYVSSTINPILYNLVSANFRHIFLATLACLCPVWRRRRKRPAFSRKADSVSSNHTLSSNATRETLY
* hit, by the source's call; · = no result shown.

SMILES	ALR H2O2 inh	H9c2 protect	SUMO HTRF inh	NTR1 ag
COc1ccc(C(=O)N/N=C/c2ccc(N3CCOCC3)s2)cc1OC	93*	-4	·	2
CCN(CC(=O)N1CCCCCC1)S(=O)(=O)c1ccc(C)cc1	·	3	-6	0
COc1cccc(-n2c(Cn3nc(C(F)F)cc3C(F)F)n[nH]c2=S)c1	72	1	2	0
N#Cc1cnn(-c2ccccc2)c1NC(=O)CN1CCN(c2ccccc2)CC1	97*	1	-12	0
COc1ccc(S(=O)(=O)N(C)CC(=O)Nc2ccccc2OC)cc1	-8	-1	4	-1
CCn1c(SCC(=O)Nc2cc(OC)ccc2OC)nc2c(c1=O)SCC2	-10	-2	19	0
COc1ccc(Br)cc1/C=N/NC(=O)CNC(=O)/C=C/c1ccccc1	·	64*	38	37
O=S(=O)(c1ccc2c(c1)CCCN2)N1CCCC1	·	0	·	1
COc1cc(NCCC(=O)c2cccs2)c(OC)cc1Cl	100*	-2	3	1
CCOC(=O)N/N=C/c1cc(OC)c(O)c(OC)c1	99*	3	-5	-1
CN(C)CCCNS(=O)(=O)c1ccc(N2CCC(c3ccc(Cl)cc3)=N2)cc1	91*	·	65*	14
COc1cc(OC)cc(-c2oc3cccnc3c2C#CCCO)c1	4	56*	7	8
Cc1ccc(C2c3[nH]c4ccccc4c3C[C@H]3C(=O)N(c4ccccc4C(=O)N4CCC[C@@H]4C(=O)O)C(=O)N23)cc1 (stereo not given in full)	98*	6	1	-3
O=C(CSc1ncnc2ccccc12)Nc1cccc(S(=O)(=O)N2CCCC2)c1	99*	-4	5	1
CCOC(=O)c1c(C)oc2c1c1c(c3ccccc32)OCN(CCCC(=O)O)C1	91*	-12	24	2
CCc1ccc(NC(=O)CSc2ccc(-c3ccco3)nn2)cc1	98*	-1	29	-2
COc1ccc(CCNC(=O)c2[nH]c(C)c(C(C)=O)c2C)cc1OC	-3	-2	-2	15
CCCCC(=O)Nc1ccnc(-c2cccnc2)n1	85*	7	-14	1
COC(=O)c1ccc(COC(=O)CNC(=O)CNC(=O)c2ccc(OC)cc2)cc1	-4	12	·	0
O=C(CCl)Nc1nc(-c2ccco2)c(-c2ccco2)s1	-24	3	82*	0
Cc1occc1-c1nnc(SCC(=O)Nc2nc(-c3ccccc3)cs2)o1	-8	-4	29	2
NC(=S)Nc1ccc(Oc2ccc(NC(N)=S)cc2)cc1	99*	-1	2	2
CCOc1ccc(NC(=O)CSc2nccn2Cc2ccco2)cc1	-13	-4	-7	-1
Cc1ccc(NNC(N)=S)cc1Cl	99*	10	6	1
c1cncc(-c2noc(-c3ccc4ccccc4c3)n2)c1	-2	-15	-1	3
SMILES	ALR H2O2 inh	H9c2 protect	SUMO HTRF inh	NTR1 ag
S=c1[nH]nc(-c2c[nH]c3ccccc23)o1	98*	2	14	-1
COc1ccc(N(CC(=O)NCCSc2ccccc2)S(=O)(=O)c2ccccc2)c(OC)c1	·	56*	·	0
Cc1cc(OCC(=O)Nc2ncn[nH]2)ccc1Cl	-1	4	·	-1
C=CCNC(=O)c1ccc(CSc2nc3ccccc3s2)cc1	99*	-10	6	2
COc1cccc(C=NCCNC(=O)c2nonc2N)c1O	1	23	12	0
O=c1c(C(c2c(O)nc3n(c2=O)CCS3)c2cccc3ccccc23)c(O)nc2n1CCS2	96*	4	17	-2
CC(=O)Nc1ccc(C=NNc2ccc(S(=O)(=O)Nc3ccccc3C(=O)O)cc2[N+](=O)[O-])cc1	48	-5	·	-2
Cc1n[nH]c(=S)n1-c1cccc(Cl)c1	94*	1	12	1
CC(Sc1nc2ccccc2s1)C(=O)N1CCOCC1 (stereo not given)	99*	8	5	-7
O=C1CSC(c2cccc(F)c2)N1c1ccccc1 (stereo not given)	98*	6	13	-1
CCCC(=O)OCCNc1cc(Sc2nccn2C)c2nonc2c1[N+](=O)[O-]	97*	-20	36	·
N#CC1=C(N)Oc2n[nH]c(-c3cccs3)c2C1c1ccncc1 (stereo not given)	·	0	13	0
COc1ccc2nc3cc(Cl)ccc3c(Nc3cc(C(C)C)c(O)cc3C)c2c1	0	-22	-12	26
CC1(C)C(=O)C2(CCCCC2)C(=O)OC1c1cccc([N+](=O)[O-])c1 (stereo not given)	-3	-3	10	1
C=CCn1c(SCc2ccc(C(=O)O)cc2)nc2sc(C)c(C)c2c1=O	99*	-9	27	1
Cc1ccc(C)n1NC(=O)c1ccc(Cl)cc1Cl	-1	4	8	-2
CCc1ccc(-c2cc3c(=O)n(CC(=O)NCc4ccccc4F)ncn3n2)cc1	-6	0	27	-1
O=C(c1ccc(Cl)c(S(=O)(=O)N2CCCCC2)c1)N1CCCCC1	-19	2	-6	0
COc1ccc(-n2nc(C(=O)O)nc2-c2ccccc2)cc1	100*	6	-2	1
O=C(COC(=O)c1cccc2c1C(=O)c1ccccc1C2=O)NC1CCCCC1	-32	58*	0	14
CC(C)C[C@H]1CN=C(Nc2ccccc2)N1CCCCc1ccccc1	-3	1	5	9
Cc1ccc(CNC(=O)c2oc3ccc(S(=O)(=O)N4CCOCC4)cc3c2C)cc1	-8	51*	1	4
O=C(Nc1ccccc1N1CCCC1)C1CCN(C(=O)c2ccc(Cl)cc2)CC1	2	0	·	-1
O=c1oc2ccccc2c(Nc2ccc(O)cc2)c1[N+](=O)[O-]	94*	10	17	2
O=C1c2ccccc2C(Nc2ccc(F)c(Cl)c2)N1Cc1ccco1 (stereo not given)	3	-2	-9	16
SMILES	ALR H2O2 inh	H9c2 protect	SUMO HTRF inh	NTR1 ag
C/C(=N\NC(=O)c1ccc(O)cc1)c1ccc2c(c1)Nc1ccccc1S2	99*	-2	-15	17
C/C(=N\NC(=O)c1nn(C)c(C)c1Br)c1ccc(NC(=O)c2ccoc2C)cc1	-11	17	-6	5
Cc1cccc(NC(=O)COC(=O)c2ccccn2)c1	-1	6	12	0
COc1ccc2[nH]c(=O)c(CNC3CCCCC3)cc2c1	-40	57*	4	-1
Cc1nc2ccccc2c(N)c1C(=O)/C=C/c1ccccc1	·	-19	6	10
COc1cccc(C(O)c2nc(-c3ccc(F)c(Cl)c3)cs2)c1 (stereo not given)	·	-14	·	·
O=C1CSC(c2cccnc2)N1Cc1ccc(Cl)cc1Cl (stereo not given)	-14	4	14	1

Screening results: PubChem BioAssay, several laboratories
